The values below come from PubChem BioAssay (NCI).

The panel holds about 79,000 compounds, 15% with a hit somewhere; the sample as a whole holds those more often. A number with no mark means an inactive call. Calls of active or inactive are those of the source. No stated cut-off is given here; in the data, active means growth inhibition above about 70%; inactive means the rest.

Assay [1] can be described thus: NCI Yeast Anticancer Drug Screen. Data for the rad50 strain (AID 155).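 Further: 0% = growth of vehicle-only cultures of the same strain.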 Particulars: S. cerevisiae rad50 strain growth inhibition; at 50.0 µM; stronger effect = higher value. The gist of the method: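 Relative growth inhibition (compound vs vehicle) was measured in yeast with a defined repair-gene alteration.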
A short description of assay [2]: NCI Yeast Anticancer Drug Screen. Data for the mec2-1 strain (AID 157). Particulars: S. cerevisiae mec2-1 strain, at 50.0 µM, stronger effect = higher value. In a few lines: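 Compounds were applied to mec2-1 yeast cells. Their growth was then compared with that of vehicle-treated cultures to give growth inhibition.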
Assay [3] is described as follows: NCI Yeast Anticancer Drug Screen. Data for the sgs1 mgt1 strain (AID 161).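 Further: 0% = growth of cultures given vehicle only.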 Particulars: S. cerevisiae sgs1 mgt1 strain, at 50.0 µM, stronger effect = higher value. The gist of the method:
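Compounds are added to genetically altered yeast, and growth is compared with cultures given vehicle alone to give percent inhibition.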

Assay [4] can be described thus: NCI Yeast Anticancer Drug Screen. Data for the cln2 rad14 strain (AID 165).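 Further: 0% = growth equal to vehicle treated cultures.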 As to conditions: S. cerevisiae cln2 rad14 strain, at 50.0 µM, stronger effect = higher value. The gist of the method:
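Strain: cln2 rad14 yeast, altered in cell cycle control and DNA damage repair. Read-out: growth inhibition vs vehicle.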

Assay [5] can be described thus: NCI Yeast Anticancer Drug Screen. Data for the bub3 strain (AID 167). As to conditions: S. cerevisiae bub3 mutant strain, at 50.0 µM, stronger effect = higher value. The gist of the method: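 Screening used yeast with an engineered genetic alteration affecting cell cycle control. Compound-exposed cultures were compared with vehicle cultures, and reduced growth was taken as inhibition.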

The nature of assay [6]: NCI Yeast Anticancer Drug Screen. Data for the mlh1 rad18 strain (AID 175). As to conditions: S. cerevisiae mlh1 rad18 strain growth inhibition; at 50.0 µM; stronger effect = higher value. In a few lines: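 A repair-deficient yeast strain is exposed to test compound, and growth is scored relative to vehicle-treated controls.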

Consider `Cc1ccc(S(=O)(=O)c2ccc(C)cc2[N+](=O)[O-])cc1`, for which the growth inhibition in assay [1] was 21.8%; in assay [2] it was -7.5%; in assay [3], 18.5%; in assay [4], -4.95%; in assay [5], 45.7%; in assay [6], -9.75%.
Turning to `OC(CC1CCCCN1)c1cc2c(Cl)cc(Cl)cc2c2cc(C(F)(F)F)ccc12` (stereo unspecified), the growth inhibition in assay [1] is 68%; in assay [2], 50.6%; in assay [3], 42.5%; in assay [4] it was 30.1%; in assay [5], 98.8% (active); in assay [6] it was 52%.
On to `c1ccc(-c2cc[c]([Sn]([c]3ccccc3)([c]3ccccc3)[c]3ccccc3)cc2)cc1`, for which the growth inhibition in assay [1] was 95.2% (active); in assay [2] it was 98.5% (active); in assay [3], 96.8% (active); in assay [4], 99.2% (active); in assay [5], 99% (active); in assay [6], 98.2% (active).
Turning to `Nc1ccc(Br)c(N)c1`, the growth inhibition in assay [1] is -0.95%; in assay [2] it was -3.65%; in assay [3], -5.35%; in assay [4], -16.9%; in assay [5], -21.6%; in assay [6], -24.9%.
With `COc1cc(C2C3=C(CCCC3=O)N(c3ccc(C)cc3)C3=C2C(=O)CCC3)c([N+](=O)[O-])cc1OC`, the growth inhibition was -10.8% in assay [1]; -4.2% in assay [2]; 2.65% in assay [3]; 2.2% in assay [4]; 4.3% in assay [5]; -0.3% in assay [6].
As for `C=CCc1cc(OC)c2c(c1)C(OC)CC(c1ccc(OC)c(OC)c1)O2` (stereo unspecified), the growth inhibition was -3.7% in assay [1]; -34.3% in assay [2]; -6.05% in assay [3]; 12.6% in assay [4]; -12.7% in assay [5]; -17.9% in assay [6].
In the case of `NN1CCOC1=O`, the growth inhibition in assay [1] was 1.4%; in assay [2], -35.9%; in assay [3], 11.7%; in assay [4] it was -2.9%; in assay [5] it was -14.1%; in assay [6], -1.7%.
With `COC(=O)c1ccc(OC(=O)Nc2cccc(C(C)=O)c2)cc1`, the growth inhibition was 14.2% in assay [1]; 14.9% in assay [2]; 10.6% in assay [3]; -9.2% in assay [4]; 12.7% in assay [5]; 34.8% in assay [6].
As for `CSC(C(=O)O)c1cc(-c2c(Cl)cccc2Cl)no1` (stereo unspecified), the growth inhibition in assay [1] was -1.95%; in assay [2], 23.8%; in assay [3], 29%; in assay [4], 8.85%; in assay [5], 24.4%; in assay [6] it was 22.9%.
Take `Nc1nc(Cl)c(Cl)nc1C(=O)O`: the growth inhibition in assay [1] is -4.65%; in assay [2], 10.4%; in assay [3] it was 2.3%; in assay [4] it was -32.6%; in assay [5], -4.25%; in assay [6] it was -1.15%.
Take `Cc1cccc(C(C#N)c2ccc(N)cc2)c1` (stereo unspecified): the growth inhibition in assay [1] is -35.2%; in assay [2], -61%; in assay [3], -4.65%; in assay [4] it was 11.7%; in assay [5], -46%; in assay [6] it was -18.4%.
For the molecule `COc1ccc(C2OCCC(C)O2)cc1OC` (stereo unspecified), the growth inhibition in assay [1] is -14.6%; in assay [2], -12.8%; in assay [3] it was -19.7%; in assay [4], -48.8%; in assay [5], -33.5%; in assay [6] it was -14.8%.
For `N#C/C(=C/O)c1ccccc1`, the growth inhibition was 1.65% in assay [1]; 4.4% in assay [2]; -0.75% in assay [3]; 3.1% in assay [4]; 5.6% in assay [5]; -13.7% in assay [6].
With `NNC(=O)/C(NC(=O)c1ccccc1)=C(\N)c1cccc([N+](=O)[O-])c1`, the growth inhibition in assay [1] was -34.4%; in assay [2], -30.4%; in assay [3], 11.7%; in assay [4] it was 3.25%; in assay [5], -13.1%; in assay [6], 0.9%.
Turning to `CCOC(=O)c1ccc(C)cc1F`, the growth inhibition in assay [1] was -1.85%; in assay [2], 2.3%; in assay [3] it was 0.2%; in assay [4], -38.6%; in assay [5], -7.8%; in assay [6], 7.65%.
Regarding `O=c1[nH]nc(-c2ccc(Cl)cc2)[nH]1`, the growth inhibition in assay [1] was 9.35%; in assay [2], -4.25%; in assay [3], -3.85%; in assay [4], -30.1%; in assay [5] it was -5.8%; in assay [6] it was -3.9%.
With `CC(C)CCCC(C)C1CCC2(C)C3=C(CCC12C)C1(C)Cc2nonc2C(C)(C)C1CC3` (stereo unspecified), the growth inhibition was 20.9% in assay [1]; 3.35% in assay [2]; 3.3% in assay [3]; 14.9% in assay [4]; 0.55% in assay [5]; 11.3% in assay [6].
As to `C=CCCCCCCCCC(=O)NCCCN1CCOCC1`, the growth inhibition is 77.5% (active) in assay [1]; 76.1% (active) in assay [2]; 93.5% (active) in assay [3]; 83.6% (active) in assay [4]; 85% (active) in assay [5]; 94.7% (active) in assay [6].
For the molecule `Cc1ccc(C)c(NC(=O)C2C(=O)C(=O)N(c3cc(C)ccc3C)C2=O)c1` (stereo unspecified), the growth inhibition in assay [1] was 29.4%; in assay [2], -8.3%; in assay [3], -18.5%; in assay [4] it was 7.2%; in assay [5], -0.95%; in assay [6] it was 10.7%.
For the molecule `COc1ccc(/C=C2/C[N+](C)(C)C/C(=C/c3ccc(OC)cc3)C2=O)cc1`, the growth inhibition in assay [1] is 10.3%; in assay [2], 11.8%; in assay [3] it was -7.15%; in assay [4], 6.15%; in assay [5] it was 16.4%; in assay [6], -2.25%.
In the case of `CN(C)CC1CCCC(CN(C)C)C1OC(=O)c1ccccc1` (stereo unspecified), the growth inhibition is 23% in assay [1]; -5.15% in assay [2]; 9.25% in assay [3]; -37.5% in assay [4]; 14.4% in assay [5]; 50.9% in assay [6].
